Among all 5,500 compounds or so, about 2,000 (36%) were called active. Roughly 18% stayed inconclusive and do not appear here. No stated cut-off is given here; in the data, active means normalized growth mostly below about 0.91 (no sharp cut-off); inconclusive means no clear call, values can overlap the other calls; inactive means mostly above about 0.92. The list shows a part of the results.
Assay: chemical genetic growth profiling, strain panel (AID 1159580);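 further: tested at 20 µM; growth read once vehicle control cultures reached saturation at 30 °C; 1 = growth at the plate median or of vehicle wells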
Conditions: growth OD

Measured: normalized growth

CCN1CCN(C(=O)NC(C(=O)N[C@@H]2C(=O)N3[C@@H]2SC(C)(C)[C@@H]3C(=O)O)c2ccccc2)C(=O)C1=O (some centres not stated)
inactive: S. cerevisiae deletion strains, locus YJR075W, strain HOC1, stronger effect = lower value 1.01 | S. cerevisiae deletion strains, locus YKL009W, strain mrt4, stronger effect = lower value 1.02 | S. cerevisiae deletion strains, locus YKL068W, stronger effect = lower value 1 | S. cerevisiae deletion strains, locus YKL085W, strain MDH1 (second series), stronger effect = lower value 0.998 | S. cerevisiae deletion strains, locus YKL085W, strain MDH1, stronger effect = lower value 0.998 | S. cerevisiae deletion strains, locus YKL160W, strain elf1, stronger effect = lower value 0.985 | S. cerevisiae deletion strains, locus YKL190W, strain CNB1, stronger effect = lower value 1.01 | S. cerevisiae deletion strains, locus YKR001C, strain vps1, stronger effect = lower value 1.01 | S. cerevisiae deletion strains, locus YKR026C, strain gcn3, stronger effect = lower value 0.996 | S. cerevisiae deletion strains, locus YKR091W, strain srl3, stronger effect = lower value 1 | S. cerevisiae deletion strains, locus YLL001W, strain dnm1, stronger effect = lower value 0.979 | S. cerevisiae deletion strains, locus YLL026W, stronger effect = lower value 1.01 | S. cerevisiae deletion strains, locus YLL041C, strain sdh2, stronger effect = lower value 0.997 | S. cerevisiae deletion strains, locus YLR027C, strain aat2, stronger effect = lower value 0.998 | S. cerevisiae deletion strains, locus YLR039C, strain RIC1, stronger effect = lower value 0.991 | S. cerevisiae deletion strains, locus YLR058C, strain SHM2, stronger effect = lower value 1.02 | S. cerevisiae deletion strains, locus YLR102C, strain apc9, stronger effect = lower value 1 | S. cerevisiae deletion strains, locus YLR113W, strain HOG1, stronger effect = lower value 0.987 | S. cerevisiae deletion strains, locus YLR221C, strain rsa3, stronger effect = lower value 1 | S. cerevisiae deletion strains, locus YLR258W, strain gsy2, stronger effect = lower value 1 | S. cerevisiae deletion strains, locus YLR262C, strain YPT6 (second series), stronger effect = lower value 0.983 | S. cerevisiae deletion strains, locus YLR262C, strain YPT6, stronger effect = lower value 0.993 | S. cerevisiae deletion strains, locus YLR268W, strain sec22, stronger effect = lower value 1.02 | S. cerevisiae deletion strains, locus YLR320W, strain mms22, stronger effect = lower value 0.978 | S. cerevisiae deletion strains, locus YLR330W, strain CHS5, stronger effect = lower value 1.01 | S. cerevisiae deletion strains, locus YLR342W, strain FKS1 (second series), stronger effect = lower value 1.03 | S. cerevisiae deletion strains, locus YLR342W, strain FKS1, stronger effect = lower value 0.991 | S. cerevisiae deletion strains, locus YLR357W, strain rsc2, stronger effect = lower value 0.957 | S. cerevisiae deletion strains, locus YLR370C, strain arc18, stronger effect = lower value 1.01 | S. cerevisiae deletion strains, locus YLR371W, strain rom2, stronger effect = lower value 1.01 | S. cerevisiae deletion strains, locus YLR384C, strain iki3, stronger effect = lower value 0.992 | S. cerevisiae deletion strains, locus YLR418C, strain cdc73, stronger effect = lower value 1 | S. cerevisiae deletion strains, locus YML016C, strain PPZ1, stronger effect = lower value 1.01 | S. cerevisiae deletion strains, locus YML032C, strain rad52, stronger effect = lower value 1.01 | S. cerevisiae deletion strains, locus YML120C, strain ndi1, stronger effect = lower value 1.01 | S. cerevisiae deletion strains, locus YML124C, strain tub3, stronger effect = lower value 1.01 | S. cerevisiae deletion strains, locus YMR058W, strain fet3, stronger effect = lower value 1 | S. cerevisiae deletion strains, locus YMR078C, strain ctf18, stronger effect = lower value 1 | S. cerevisiae deletion strains, locus YMR125W, strain sto1, stronger effect = lower value 0.988 | S. cerevisiae deletion strains, locus YMR129W, stronger effect = lower value 1 | S. cerevisiae deletion strains, locus YMR205C, strain PFK2, stronger effect = lower value 1.01 | S. cerevisiae deletion strains, locus YMR223W, strain ubp8, stronger effect = lower value 1.01 | S. cerevisiae deletion strains, locus YMR231W, strain pep5, stronger effect = lower value 0.989 | S. cerevisiae deletion strains, locus YMR263W, strain SAP30, stronger effect = lower value 1.01 | S. cerevisiae deletion strains, locus YMR307W, strain GAS1, stronger effect = lower value 0.931 | S. cerevisiae deletion strains, locus YNL067W, strain RPL9B, stronger effect = lower value 1.01 | S. cerevisiae deletion strains, locus YNL071W, strain lat1, stronger effect = lower value 0.999 | S. cerevisiae deletion strains, locus YNL128W, strain TEP1, stronger effect = lower value 1.01 | S. cerevisiae deletion strains, locus YNL153C, strain GIM3, stronger effect = lower value 1.01 | S. cerevisiae deletion strains, locus YNL183C, strain NPR1, stronger effect = lower value 0.967 | S. cerevisiae deletion strains, locus YNL209W, strain ssb2, stronger effect = lower value 1 | S. cerevisiae deletion strains, locus YNL233W, strain BNI4, stronger effect = lower value 0.995 | S. cerevisiae deletion strains, locus YNL248C, strain rpa49, stronger effect = lower value 0.996 | S. cerevisiae deletion strains, locus YNL250W, strain rad50, stronger effect = lower value 1.01 | S. cerevisiae deletion strains, locus YNL271C, strain bni1, stronger effect = lower value 1.01 | S. cerevisiae deletion strains, locus YNL298W, strain CLA4, stronger effect = lower value 1.01 | S. cerevisiae deletion strains, locus YNL307C, strain MCK1, stronger effect = lower value 1.01 | S. cerevisiae deletion strains, locus YNL322C, strain KRE1 (second series), stronger effect = lower value 1 | S. cerevisiae deletion strains, locus YNL322C, strain KRE1, stronger effect = lower value 1 | S. cerevisiae deletion strains, locus YNR049C, strain mso1, stronger effect = lower value 0.993 | S. cerevisiae deletion strains, locus YNR052C, strain pop2, stronger effect = lower value 1.01 | S. cerevisiae deletion strains, locus YOL006C, strain TOP1, stronger effect = lower value 1.02 | S. cerevisiae deletion strains, locus YOL012C, strain htz1 1.52 | S. cerevisiae deletion strains, locus YOL147C, strain pex11, stronger effect = lower value 1 | S. cerevisiae deletion strains, locus YOR001W, strain rrp6, stronger effect = lower value 0.987 | S. cerevisiae deletion strains, locus YOR061W, strain CKA2, stronger effect = lower value 1.01 | S. cerevisiae deletion strains, locus YOR069W, strain VPS5, stronger effect = lower value 1.01 | S. cerevisiae deletion strains, locus YOR070C, strain gyp1, stronger effect = lower value 1 | S. cerevisiae deletion strains, locus YOR080W, strain dia2, stronger effect = lower value 0.997 | S. cerevisiae deletion strains, locus YOR083W, strain WHI5, stronger effect = lower value 0.976 | S. cerevisiae deletion strains, locus YOR106W, strain vam3, stronger effect = lower value 0.984 | S. cerevisiae deletion strains, locus YOR136W, strain idh2, stronger effect = lower value 1.01 | S. cerevisiae deletion strains, locus YOR144C, strain elg1, stronger effect = lower value 1.01 | S. cerevisiae deletion strains, locus YOR184W, strain ser1, stronger effect = lower value 1.02 | S. cerevisiae deletion strains, locus YOR231W, strain MKK1, stronger effect = lower value 0.985 | S. cerevisiae deletion strains, locus YOR265W, strain rbl2, stronger effect = lower value 1 | S. cerevisiae deletion strains, locus YOR270C, strain vph1, stronger effect = lower value 1.01 | S. cerevisiae deletion strains, locus YOR290C, strain snf2, stronger effect = lower value 1.01 | S. cerevisiae deletion strains, locus YOR316C, strain cot1, stronger effect = lower value 1.01 | S. cerevisiae deletion strains, locus YPL051W, strain arl3, stronger effect = lower value 0.983 | S. cerevisiae deletion strains, locus YPL055C, strain LGE1, stronger effect = lower value 1.01 | S. cerevisiae deletion strains, locus YPL078C, strain atp4, stronger effect = lower value 0.976 | S. cerevisiae deletion strains, locus YPL106C, strain sse1, stronger effect = lower value 1.02 | S. cerevisiae deletion strains, locus YPL240C, strain hsp82, stronger effect = lower value 0.988 | S. cerevisiae deletion strains, locus YPL241C, strain CIN2, stronger effect = lower value 1 | S. cerevisiae deletion strains, locus YPL256C, strain CLN2, stronger effect = lower value 0.962 | S. cerevisiae deletion strains, locus YPR119W, strain clb2, stronger effect = lower value 1.02 | S. cerevisiae deletion strains, locus YPR141C, strain kar3, stronger effect = lower value 1.02 | S. cerevisiae deletion strains, locus YPR163C, strain tif3, stronger effect = lower value 1.02 | S. cerevisiae deletion strains, locus YPR167C, strain met16, stronger effect = lower value 1.02 | S. cerevisiae deletion strains, strain wtn01, stronger effect = lower value 1.04 | S. cerevisiae strains, strain wild type, stronger effect = lower value 1.01

— PubChem BioAssay AID1159580 (chemical genetic matrix, 2015)
